Results filed as inconclusive are left out. The source made the active and inactive calls. Unless noted, calls follow the shape of the dose curve; as a rule, active = well fitted curve in either direction with a large enough effect (not every such curve was filed as active); inconclusive = small, poorly fitted or top-dose-only effect, or another doubt; inactive = flat fitted curve, though single readings scatter.
Molecular target: Glucocorticoid receptor (Homo sapiens) (UniProt P04150)
Assay: GR-EFC Redistribution (AID 451; calls by dose curve; also: potency is read from the fitted curve at half-maximal effect)
Conditions: CHO-K1 GR-EFC translocation, beta-gal luminescence, 2 h
Outline: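 CHO-K1 cells stably expressing nuclear-localized β-gal enzyme acceptor and GR fused C-terminally to the enzyme donor fragment; ligand-driven nuclear translocation restores β-gal by complementation. Compounds titrated up to 46 uM final, 2 h at 37 °C; luminescence read.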

Chain of Glucocorticoid receptor (Homo sapiens) (P04150 whole entry, looked up): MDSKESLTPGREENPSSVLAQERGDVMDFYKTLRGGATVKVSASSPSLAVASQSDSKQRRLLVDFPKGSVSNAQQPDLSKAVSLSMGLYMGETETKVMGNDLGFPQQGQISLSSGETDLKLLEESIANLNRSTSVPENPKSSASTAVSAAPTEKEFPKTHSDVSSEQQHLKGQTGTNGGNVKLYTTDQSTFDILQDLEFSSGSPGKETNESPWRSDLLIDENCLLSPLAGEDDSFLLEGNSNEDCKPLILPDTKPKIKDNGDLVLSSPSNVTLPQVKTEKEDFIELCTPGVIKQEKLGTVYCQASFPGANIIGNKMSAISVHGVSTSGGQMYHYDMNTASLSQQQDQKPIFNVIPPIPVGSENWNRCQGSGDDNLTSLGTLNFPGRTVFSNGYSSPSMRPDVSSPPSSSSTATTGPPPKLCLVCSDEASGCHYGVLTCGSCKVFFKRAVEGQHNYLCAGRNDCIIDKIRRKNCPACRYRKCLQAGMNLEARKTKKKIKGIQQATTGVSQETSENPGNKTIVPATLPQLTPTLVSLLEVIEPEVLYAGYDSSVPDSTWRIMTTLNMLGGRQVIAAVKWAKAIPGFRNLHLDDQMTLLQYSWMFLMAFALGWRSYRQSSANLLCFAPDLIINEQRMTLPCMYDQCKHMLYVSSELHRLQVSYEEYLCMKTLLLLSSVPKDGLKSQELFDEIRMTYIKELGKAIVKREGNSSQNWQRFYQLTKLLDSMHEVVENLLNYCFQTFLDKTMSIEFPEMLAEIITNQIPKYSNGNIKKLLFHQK

Potency, inactive:
NCCC[C@@H](CC(=O)N[C@@H]1CCCC[C@H]1C(=O)N[C@H](CC(=O)N[C@@H](CCC(=O)O)CC(=O)O)Cc1ccccc1)NC(=O)C[C@H](Cc1ccccc1)NC(=O)[C@@H]1CNCC[C@H]1N > 46 µM, NCCC[C@@H](CC(=O)N[C@@H]1CCNC[C@H]1C(=O)N[C@H](CC(=O)N[C@@H](CCC(=O)O)CC(=O)O)Cc1ccccc1)NC(=O)C[C@H](CO)NC(=O)[C@@H]1CNCC[C@H]1N > 46 µM, CC(C)C[C@@H](CC(=O)N[C@@H](CCC(=O)O)CC(=O)O)NC(=O)[C@@H]1CCCC[C@H]1NC(=O)C[C@H](CCCN)NC(=O)C[C@H](Cc1c[nH]c2ccccc12)NC(=O)[C@@H]1CCCC[C@H]1N > 46 µM, CC(C)C[C@@H](CC(=O)N[C@@H](CCCN)CC(=O)N[C@@H]1CCNC[C@H]1C(=O)N[C@H](CC(=O)N[C@@H](CCC(=O)O)CC(=O)O)CC(C)C)NC(=O)[C@@H]1CCCC[C@H]1N > 46 µM, CC(C)C[C@@H](CC(=O)N[C@@H](CCC(=O)O)CC(=O)O)NC(=O)[C@@H]1CNCC[C@H]1NC(=O)C[C@H](CCCN)NC(=O)C[C@H](Cc1c[nH]c2ccccc12)NC(=O)[C@@H]1CCCC[C@H]1N > 46 µM, NCCC[C@@H](CC(=O)N[C@@H]1CCNC[C@H]1C(=O)N[C@H](CC(=O)N[C@@H](CCC(=O)O)CC(=O)O)Cc1ccccc1)NC(=O)C[C@H](Cc1ccccc1)NC(=O)[C@@H]1CCCC[C@H]1N > 46 µM

Molecular target: Mitogen-activated protein kinase 10 (Mus musculus) (UniProt Q61831)
Assay: JNK3 AlphaScreen Assay (AID 530);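 also: kinase came from lysate of stimulated human HepG2 cells; signal reports phosphorylation of biotinylated GST-cJun 1-79 at Ser73 with 10 µM ATP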
Conditions: JNK3 lysate, c-Jun phosphorylation; series mostly up to 57.1 µM
Outline: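 Biotinylated GST-cJun(1-79) served as substrate for JNK3 in HepG2 lysates stimulated with IL-1beta and TNF-alpha. ATP was 10 uM final, pH 7.6. Ser73 phosphorylation was quantified by AlphaScreen (680 nm excitation).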

Potency, inactive:
C=C/C(=C\C)C[C@@H](CC(=O)N[C@@H](CCC(=O)O)CC(=O)O)NC(=O)[C@@H]1CNCC[C@H]1NC(=O)C[C@@H](NC(=O)C[C@H](Cc1ccccc1)NC(=O)[C@@H]1CCCC[C@H]1N)C(C)C, NCCC[C@@H](CC(=O)N[C@@H]1CCCC[C@H]1C(=O)N[C@H](CC(=O)N[C@@H](CCC(=O)O)CC(=O)O)Cc1c[nH]c2ccccc12)NC(=O)C[C@H](Cc1ccccc1)NC(=O)[C@@H]1CCCC[C@H]1N, C[C@@H]1C(=O)O[C@H]2[C@@H](O)[C@@]34[C@H]5C[C@H](C(C)(C)C)[C@@]36[C@H](OC(=O)[C@@H]6O)O[C@@]4(C(=O)O5)[C@@]12O, CC(C)C[C@@H](CC(=O)N[C@H](CC(=O)N[C@@H]1CCCC[C@H]1C(=O)N[C@H](CC(=O)N[C@@H](CCC(=O)O)CC(=O)O)Cc1ccccc1)C(C)C)NC(=O)[C@@H]1CCCC[C@H]1N, C=C(CO)[C@H]1Cc2c(ccc3c2O[C@H]2COc4cc(OC)c(OC)cc4[C@@H]2C3=O)O1, CC(C)C[C@@H](CC(=O)N[C@@H](CCC(=O)O)CC(=O)O)NC(=O)[C@@H]1CNCC[C@H]1NC(=O)C[C@H](CCCN)NC(=O)C[C@H](Cc1c[nH]c2ccccc12)NC(=O)[C@@H]1CNCC[C@H]1N, CC(C)[C@@H](CC(=O)N[C@@H]1CCCC[C@H]1C(=O)N[C@H](CC(=O)N[C@@H](CCC(=O)O)CC(=O)O)Cc1ccccc1)NC(=O)C[C@H](Cc1ccccc1)NC(=O)[C@@H]1CNCC[C@H]1N, CC(C)[C@@H](CC(=O)N[C@@H]1CCCC[C@H]1C(=O)N[C@H](CC(=O)N[C@@H](CCC(=O)O)CC(=O)O)Cc1ccccc1)NC(=O)C[C@H](Cc1ccccc1)NC(=O)[C@@H]1CCCC[C@H]1N, CN[C@@H]1[C@H](O)[C@H](NC)[C@@H]2O[C@]3(O)C(=O)C[C@@H](C)O[C@H]3O[C@@H]2[C@H]1O, NCCC[C@@H](CC(=O)N[C@@H]1CCNC[C@H]1C(=O)N[C@H](CC(=O)N[C@@H](CCC(=O)O)CC(=O)O)Cc1ccccc1)NC(=O)C[C@H](Cc1c[nH]c2ccccc12)NC(=O)[C@@H]1CCCC[C@H]1N, CC(C)C[C@@H](CC(=O)N[C@@H](CCC(=O)O)CC(=O)O)NC(=O)[C@@H]1CCCC[C@H]1NC(=O)C[C@@H](NC(=O)C[C@H](Cc1ccccc1)NC(=O)[C@@H]1CNCC[C@H]1N)C(C)C, CC(C)C[C@@H](CC(=O)N[C@@H](CCCN)CC(=O)N[C@@H]1CCNC[C@H]1C(=O)N[C@H](CC(=O)N[C@@H](CCC(=O)O)CC(=O)O)Cc1c[nH]c2ccccc12)NC(=O)[C@@H]1CCCC[C@H]1N, CC(C)C[C@@H](CC(=O)N[C@@H](CCCN)CC(=O)N[C@@H]1CCNC[C@H]1C(=O)N[C@H](CC(=O)N[C@@H](CCC(=O)O)CC(=O)O)Cc1ccccc1)NC(=O)[C@@H]1CNCC[C@H]1N, CC(C)C[C@@H](CC(=O)N[C@@H](CCC(=O)O)CC(=O)O)NC(=O)[C@@H]1CCCC[C@H]1NC(=O)C[C@@H](NC(=O)C[C@H](Cc1c[nH]c2ccccc12)NC(=O)[C@@H]1CNCC[C@H]1N)C(C)C, O=C1C[C@H](c2ccccc2)Oc2cc(O)cc(O)c21, CC(C)C[C@@H](CC(=O)N[C@@H](CCC(=O)O)CC(=O)O)NC(=O)[C@@H]1CCCC[C@H]1NC(=O)C[C@H](CCCN)NC(=O)C[C@H](Cc1c[nH]c2ccccc12)NC(=O)[C@@H]1CCCC[C@H]1N, CC(C)C[C@@H](CC(=O)N[C@@H](CCCN)CC(=O)N[C@@H]1CCNC[C@H]1C(=O)N[C@H](CC(=O)N[C@@H](CCC(=O)O)CC(=O)O)CC(C)C)NC(=O)[C@@H]1CCCC[C@H]1N, CC(C)C[C@@H](CC(=O)N[C@@H](CCC(=O)O)CC(=O)O)NC(=O)[C@@H]1CNCC[C@H]1NC(=O)C[C@H](CCCN)NC(=O)C[C@H](Cc1c[nH]c2ccccc12)NC(=O)[C@@H]1CCCC[C@H]1N, NCCC[C@@H](CC(=O)N[C@@H]1CCNC[C@H]1C(=O)N[C@H](CC(=O)N[C@@H](CCC(=O)O)CC(=O)O)Cc1ccccc1)NC(=O)C[C@H](Cc1ccccc1)NC(=O)[C@@H]1CCCC[C@H]1N

— PubChem BioAssay (NCATS)
